KCNQ2 enhance: potentiators of rat KCNQ2 potassium channel. CHO-K1 KCNQ2, FluxOR thallium flux fluorescence; stronger effect = higher value. B-score at 10 µM. hit rate 0.54% among 310,000;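 active means fluorescence ratio B-score at least 3 SD of library B-scores, with initial fluorescence B-score within 3 of them, cut at about 5.3 in these data; same plate scores as AID 2156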;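 further: B-score of peak minus minimum over baseline fluorescence ratio after K+ and Tl+ stimulus; positive B-score means potentiation of KCNQ2 with more thallium influx and brighter signal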
KCNQ2 block: inhibitors of rat KCNQ2 potassium channel; B-score at 10 µM; hit rate 1.1% among 310,000; CHO-K1 KCNQ2, FluxOR thallium flux, 20 min; stronger effect = lower value; AID 2156; O88943;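 active means fluorescence ratio B-score at most minus 3 library SDs, with starting brightness B-score within 2 library SDs, cut at about -5.5 in these data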
KCNQ2 block conf: confirmation of rat KCNQ2 potassium channel inhibitors; hit rate 57% among 1,000; AID 493025; shares compounds with KCNQ2 block; activity change, negative = inhibition, % at 10 µM; KCNQ2-expressing cells, thallium flux, inhibition; stronger effect = lower value
KCNQ1 spec: human KCNQ1 activity in KCNQ2 inhibitor specificity screen. shares compounds with KCNQ2 block. KCNQ1-expressing cells, FluxOR thallium flux fluorescence; stronger effect = lower value. activity change, negative = inhibition, % at 10 µM. hit rate 15% among 1,000. AID 493026;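 active means activity change at least 3 SD of negative controls below their mean in both duplicate wells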;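 further: CHO cells stably transfected with KCNQ1 and depolarized by potassium stimulus; peak minus minimum fluorescence over baseline after thallium addition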
Target sequence (P51787 whole entry, looked up): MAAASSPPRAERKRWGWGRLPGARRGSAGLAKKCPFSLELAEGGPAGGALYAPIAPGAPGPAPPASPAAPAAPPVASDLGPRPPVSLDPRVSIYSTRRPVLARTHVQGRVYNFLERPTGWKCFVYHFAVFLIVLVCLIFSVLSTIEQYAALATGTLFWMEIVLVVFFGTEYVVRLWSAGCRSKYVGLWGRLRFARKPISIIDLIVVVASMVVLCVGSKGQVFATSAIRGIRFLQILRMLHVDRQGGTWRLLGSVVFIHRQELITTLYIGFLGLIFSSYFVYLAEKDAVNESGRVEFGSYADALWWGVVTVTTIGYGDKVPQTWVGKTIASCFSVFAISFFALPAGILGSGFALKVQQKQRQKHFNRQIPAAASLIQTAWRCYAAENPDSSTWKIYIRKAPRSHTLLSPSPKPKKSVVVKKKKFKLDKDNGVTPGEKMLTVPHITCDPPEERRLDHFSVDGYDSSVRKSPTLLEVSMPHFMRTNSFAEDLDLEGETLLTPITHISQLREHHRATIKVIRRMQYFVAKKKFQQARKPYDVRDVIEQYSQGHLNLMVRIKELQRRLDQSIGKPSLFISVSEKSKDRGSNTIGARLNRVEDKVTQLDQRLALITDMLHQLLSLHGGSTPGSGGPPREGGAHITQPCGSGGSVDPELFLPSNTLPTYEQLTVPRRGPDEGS
CHO Tl ctr: counter-screen for KCNQ2 inhibitors: effect in parental CHO cells | thallium flux counter-screen; stronger effect = lower value | hit rate 14% among 1,000 | activity change, % at 10 µM | shares compounds with KCNQ2 block | AID 493029
KCNQ2 inh confirm: blocks rat KCNQ2 current in automated patch clamp. shares compounds with KCNQ2 block. KCNQ2-expressing cells. calls only at 10 µM. hit rate 49% among 550
Large screens that a line does not name were inactive (follow-up assays come after a bar, where shown). Rows were chosen to be rich in hits. Some 1.6% of all compounds tested hit in one or more screens of this group. Unless noted, how the calls were made is not given here.

CN(c1ccccc1C(=O)NCc1ccccc1Cl)S(=O)(=O)c1ccccc1	KCNQ2 block -10 | KCNQ2 block conf inactive | KCNQ1 spec inactive | CHO Tl ctr inactive
Cc1ccc(F)cc1NC(=O)c1c(-c2ccccc2)noc1C	KCNQ2 block -8.14 | KCNQ2 block conf inactive | KCNQ1 spec inactive | CHO Tl ctr inactive
Cn1c2ccccc2c2c(C(=O)O)cn(C3CCCC3)c(=O)c21	none (no result: KCNQ2 enhance)
CCOC(=O)C1CCN(Cc2ccccn2)CC1	none (no result: KCNQ2 enhance)
COc1ccc(NC(=O)CN(C)C(=O)c2cc(-c3ccc(OC)cc3)nc3ccccc23)cc1	none
Cc1ccccc1C(=O)Nc1cccc(-c2ccc(N3CCOCC3)nn2)c1	none
CC(C)c1ccc2c(c1)C(N1CCNCC1)Cc1ccc(F)cc1S2 (stereo not given)	KCNQ2 block -9.7 | KCNQ2 block conf -38% | KCNQ1 spec -36% | CHO Tl ctr -31% | KCNQ2 inh confirm inactive
COc1ccc(C2CC(=O)OC3=C2C(=O)CC(C)(C)C3)c(OC)c1 (stereo not given)	none
Cc1ccsc1/C=N/n1c(-c2ccccn2)n[nH]c1=S	none
O=C(Nc1cccc(-c2csc(Nc3ccccc3)n2)c1)c1ccccc1	KCNQ2 block -6.8 | KCNQ2 block conf inactive | KCNQ1 spec inactive | CHO Tl ctr inactive
CC(C)C(NC(=O)C(C)N1C(=O)c2ccccc2C1=O)c1ccccc1 (stereo not given)	none (no result: KCNQ2 enhance)
CCCc1nc(NCc2ccccc2)c(C#N)c2c1CCCC2	none (no result: KCNQ2 enhance)
CCCCn1c(N)c(N(CCOC)C(=O)CCCc2cccs2)c(=O)[nH]c1=O	none (no result: KCNQ2 enhance)
Oc1oc(-c2ccccc2)nc1/C=N/c1nccs1	none
CC1CCN(CC(=O)Nc2nc(-c3ccccc3)cs2)CC1	KCNQ2 block -7.34 | KCNQ2 block conf inactive | KCNQ1 spec inactive | CHO Tl ctr inactive
CC1=NN(C(=O)c2csc(C)c2C)C(O)(C(F)(F)F)C1 (stereo not given)	none
c1ccc(-c2nc(-c3nccc4ccccc34)oc2-c2ccccc2)cc1	KCNQ2 block -8.61 | KCNQ2 block conf inactive | KCNQ1 spec inactive | CHO Tl ctr inactive
O=C(Nc1cccc(C(F)(F)F)c1)c1cccnc1N1CCN(CCO)CC1	none (no result: KCNQ2 enhance)
CC(NC(=O)CCSCc1ccccc1F)c1ccccc1 (stereo not given)	none (no result: KCNQ2 enhance)
CCOC(=O)N1CCN(c2nc(-c3ccccc3)c3cc(C)ccc3n2)CC1	none (no result: KCNQ2 enhance)
Cc1cc(C)c(S(=O)(=O)N(C)c2ccccc2)c(C)c1	KCNQ2 block -7.47 | KCNQ2 block conf -31.0% | KCNQ1 spec inactive | CHO Tl ctr inactive | KCNQ2 inh confirm inactive
Cc1ccccc1OCC(=O)Nc1ccccc1-c1ccccc1	KCNQ2 block -6.62 | KCNQ2 block conf inactive | KCNQ1 spec inactive | CHO Tl ctr inactive
Cc1occc1C(=O)Nc1cnn(CCCC(=O)O)c1	none
Cc1ccc2nc(NCCc3ccccc3)c3nncn3c2c1	none (no result: KCNQ2 enhance)
Cc1cccc2[nH]c3c(N4CC=C(c5ccc(F)cc5)CC4)ncnc3c12	none (no result: KCNQ2 enhance)
CN(Cc1ccccc1)C(=O)CCn1c(=O)oc2ccccc21	none
CC(C)(Oc1ccc(Cl)cc1)C(=O)N1CCN(c2ccccn2)CC1	KCNQ2 block -7.4 | KCNQ2 block conf inactive | KCNQ1 spec inactive | CHO Tl ctr inactive
Cc1ccc(NC(=O)CSc2nc(=O)n(CCCN3CCOCC3)c3c2CCCC3)c(C)c1	none
COc1ccsc1NC(=O)OCc1ccc(Cl)cc1	none (no result: KCNQ2 enhance)
CCOc1ccc(CN(C)CC(=O)Nc2cccc3ccccc23)cc1OC	none (no result: KCNQ2 enhance)
Cc1csc2nc(CSc3ccc(Cl)cc3)cn12	KCNQ2 block -10.7 | KCNQ2 block conf -37.5% | KCNQ1 spec -43.0% | CHO Tl ctr -35.0% | KCNQ2 inh confirm active
O=C(NC(=S)N1CCc2ccccc21)C1CCC1	none
Cc1ccc(NC(=O)NN2CCN(C)CC2)cc1C	none
O=C(N/N=C/c1c[nH]c2ccccc12)c1sc2ccccc2c1Cl	none (no result: KCNQ2 enhance)
CC1CCCN(c2ccc(C(=O)OCC(=O)N3c4ccccc4Sc4ccccc43)cc2[N+](=O)[O-])C1 (stereo not given)	none (no result: KCNQ2 enhance)
COc1ccc(-n2c(CCc3ccccc3)nnc2SCC(=O)NCc2ccccc2)cc1	none (no result: KCNQ2 enhance)
Cc1cccc(C)c1OCC(O)CN(Cc1ccccc1O)C1CCCCC1 (stereo not given)	KCNQ2 block -8.39 | KCNQ2 block conf -41.0% | KCNQ1 spec -43.0% | CHO Tl ctr -35.5% | KCNQ2 inh confirm active
CC1CN(S(=O)(=O)c2cccc(C(=O)N(CCc3ccccc3)Cc3ccccc3)c2)CC(C)O1 (stereo not given)	KCNQ2 block -8.3 | KCNQ2 block conf -32% | KCNQ1 spec -27% | CHO Tl ctr inactive | KCNQ2 inh confirm active
Cc1onc(-c2ccccc2)c1C(=O)Nc1nc(-c2cc(F)ccc2F)cs1	none (no result: KCNQ2 enhance)
CC1CCN(C(=O)/C(=C/c2ccccc2Cl)c2ccccc2)CC1	KCNQ2 block -7.51 | KCNQ2 block conf -32.5% | KCNQ1 spec inactive | CHO Tl ctr inactive | KCNQ2 inh confirm inactive
CCOc1ccc(-c2c(C(=O)N/N=C/C3CC=CCC3)nnn2-c2nonc2N)cc1 (stereo not given)	none (no result: KCNQ2 enhance)
CC(C)CCNC(=O)COc1cccc2c1OC(C)(C)C2	none
COc1cc(-c2nc(=S)[nH][nH]2)cc(OC)c1OC	none (no result: KCNQ2 enhance)
O=C(NCc1ccco1)c1csc(Nc2ccccc2Cl)n1	KCNQ2 block -8.35 | KCNQ2 block conf inactive | KCNQ1 spec inactive | CHO Tl ctr inactive
O=C(N/C=C\c1ccccc1)NCc1ccc(Cl)cc1	KCNQ2 block -7 | KCNQ2 block conf inactive | KCNQ1 spec inactive | CHO Tl ctr inactive
NNc1nc2c(F)cccc2s1	none (no result: KCNQ2 enhance)
CCOc1ccc(N(C)S(=O)(=O)c2c[nH]c(C(=O)OC)c2)cc1	none (no result: KCNQ2 enhance)
COc1ccc(C(CC(=O)Nc2ccc(C)cn2)N2Cc3ccccc3C2=O)cc1 (stereo not given)	none
O=S(=O)(c1ccccc1)N(CC(O)Cn1c2ccccc2c2ccccc21)c1ccccc1 (stereo not given)	KCNQ2 block -9.55 | KCNQ2 block conf inactive | KCNQ1 spec inactive | CHO Tl ctr inactive
CC(C)(C)c1ccc(/C=C(\C#N)C(=O)NC2CC2)cc1	none
CCOC(=O)N1CCc2c(sc3c2c(=O)n(Cc2ccccc2)c(=O)n3Cc2ccccc2F)C1	KCNQ2 block -11.6 | KCNQ2 block conf inactive | KCNQ1 spec inactive | CHO Tl ctr inactive
CC(=O)N1CCOc2ccc(S(=O)(=O)N3CC(C)CC(C)C3)cc21 (stereo not given)	none (no result: KCNQ2 enhance)
O=C(COc1ccccc1-c1ccccc1)NCc1ccco1	KCNQ2 block -8.5 | KCNQ2 block conf inactive | KCNQ1 spec inactive | CHO Tl ctr inactive
N#Cc1ccc(-c2ccc(OCC(=O)NCC(=O)Nc3ccc(F)c(F)c3F)cc2)cc1	none

Screening results from PubChem.
